Test systems include HCT-15 colon; HT29 colon; SNB-75 CNS; SNB-19 CNS; U251 CNS; PC-3 prostate; SK-MEL-5 melanoma; UACC-62 melanoma; LOX IMVI melanoma; SK-MEL-28 melanoma.
What all share (assay): NCI-60 one-dose screen, 48 h (100 = growth as untreated, 0 = no growth, -100 = all killed)
What all share (conditions): 10 µM unless noted

Compounds without any hit were thinned out: in the full panel of roughly 83,000, 20% have a hit.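 Cells were grown in 96-well plates and exposed to the test compound at a single concentration for 48 hours; results are reported as percent growth, with values below 10 considered active.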 Unmarked numbers belong to inactive results. The source made the active and inactive calls.

In the case of `CC(=O)N1N=C(c2ccc(C(F)(F)F)cc2)CC1c1ccc2c(c1)OCO2` (stereo not given), the growth is 81.1% with HCT-15 colon; 47.4% with HT29 colon; 90% in the assay on SNB-75 CNS; 91% in the assay with SNB-19 CNS; 94.6% in the assay with U251 CNS; 73.9% in the assay on PC-3 prostate. Moreover, the growth is 95% with SK-MEL-5 melanoma, 65% with UACC-62 melanoma, 81.4% with LOX IMVI melanoma and 95.4% with SK-MEL-28 melanoma.

As to `CCSc1ncc(Br)c(Sc2nc(N)nc3nc[nH]c23)n1`, the growth is 68.5% with HCT-15 colon; 62.3% in the assay on HT29 colon; 60.2% with SNB-75 CNS; 121% in the assay with SNB-19 CNS; 89.5% in the assay with U251 CNS; 80.1% in the assay on PC-3 prostate. For the same compound, the growth with SK-MEL-5 melanoma is 74.6%; in the assay on UACC-62 melanoma, 19.3%; in the assay on LOX IMVI melanoma it was 19.5%; in the assay with SK-MEL-28 melanoma, 152%.

Take `O=C(O)CCNS(=O)(=O)c1ccc(-c2ccccc2)cc1`: the growth was 99.2% in the assay on HCT-15 colon; 110% in the assay on HT29 colon; 90.6% in the assay on SNB-75 CNS; 102% with SNB-19 CNS; 94.5% in the assay on U251 CNS; 89.6% with PC-3 prostate. Also, the growth in the assay with SK-MEL-5 melanoma is 97.9%; in the assay on UACC-62 melanoma, 96.7%; with LOX IMVI melanoma, 92.1%; with SK-MEL-28 melanoma it was 94.3%.

In the case of `COc1cc(/C=N/NC(=O)c2ccc(C(F)(F)F)nc2Nc2ccc(Cl)cc2C)ccc1O`, the growth in the assay with HCT-15 colon was 27.9%; in the assay on HT29 colon, 45.2%; in the assay with SNB-75 CNS, 19.7%; with SNB-19 CNS, 54.4%; in the assay with U251 CNS, 33.8%; with PC-3 prostate, 24.8%. Also, the growth is -61.3% (active) with SK-MEL-5 melanoma, 44.5% in the assay with UACC-62 melanoma, 33.7% with LOX IMVI melanoma and 42.5% in the assay on SK-MEL-28 melanoma.

Turning to `FCc1ncc(-c2ccc(C(F)(F)F)cc2)c(NC2CCCCCC2)n1`, the growth in the assay on HCT-15 colon is 9.18% [100 µM] (active); in the assay on HT29 colon it was -33.6% [100 µM] (active); in the assay with SNB-75 CNS it was 28.6% [100 µM]; in the assay on SNB-19 CNS, 32.6% [100 µM]; with U251 CNS, -29.7% [100 µM] (active); with PC-3 prostate, 7.27% [100 µM] (active). Moreover, the growth is -3.43% [100 µM] (active) in the assay on SK-MEL-5 melanoma, 3.7% [100 µM] (active) in the assay on UACC-62 melanoma, -52.6% [100 µM] (active) with LOX IMVI melanoma and 33.6% [100 µM] in the assay with SK-MEL-28 melanoma.

In the case of `COc1ccc(C2CC(c3ccc(Nc4ccnc5cc(Cl)ccc45)cc3)=NN2C(C)=O)cc1` (stereo not given), the growth was 44.2% in the assay on HCT-15 colon; 27.4% in the assay with HT29 colon; 75.8% in the assay on SNB-75 CNS; 82.4% in the assay on SNB-19 CNS; 62.8% in the assay on U251 CNS; 53.3% in the assay with PC-3 prostate. The growth was 5.89% (active) in the assay with SK-MEL-5 melanoma, 54.8% in the assay on UACC-62 melanoma, 60.5% with LOX IMVI melanoma and 70.2% in the assay on SK-MEL-28 melanoma.

Consider `Cc1ccc(/C=C/C(=O)c2ccc(F)cc2)s1`, for which the growth in the assay with HCT-15 colon was 67.3%; with HT29 colon, 43.5%; with SNB-75 CNS it was 90.9%; with SNB-19 CNS it was 88%; with U251 CNS, 51.6%; in the assay with PC-3 prostate, 63.8%. Moreover, the growth with SK-MEL-5 melanoma was 90.6%; with UACC-62 melanoma it was 72.7%; with LOX IMVI melanoma it was 58.3%; in the assay with SK-MEL-28 melanoma it was 105%.

On to `COC(=O)C1CCN(S(=O)(=O)c2ccc(-c3ccccc3)cc2)CC1`, for which the growth is 110% in the assay on HCT-15 colon; 109% in the assay with HT29 colon; 87.8% with SNB-75 CNS; 98.5% in the assay with SNB-19 CNS; 111% in the assay on U251 CNS; 90.3% in the assay on PC-3 prostate. Besides, the growth is 107% in the assay with SK-MEL-5 melanoma, 98.2% in the assay with UACC-62 melanoma, 107% in the assay on LOX IMVI melanoma and 105% in the assay on SK-MEL-28 melanoma.

In the case of `O=Nc1c2cccnc2n2nnc3ccc(Cl)cc3c12`, the growth in the assay on HCT-15 colon was 24.5%; in the assay on HT29 colon, 8.1% (active); in the assay on SNB-75 CNS it was 63.4%; in the assay on SNB-19 CNS it was 89.8%; in the assay on U251 CNS, 50.6%; in the assay on PC-3 prostate, -26.9% (active). The growth in the assay with SK-MEL-5 melanoma is 96.2%; in the assay with UACC-62 melanoma, 73.5%; with LOX IMVI melanoma, 26.6%; with SK-MEL-28 melanoma it was 28.3%.

Turning to `CCCCCCCCCCN1CCC(N2CCCCC2)CC1`, the growth was -5.57% (active) in the assay on HCT-15 colon; -38.9% (active) in the assay on HT29 colon; -47.8% (active) in the assay on SNB-75 CNS; 28.2% in the assay with SNB-19 CNS; 4.67% (active) in the assay on U251 CNS; 16% in the assay on PC-3 prostate. Moreover, the growth with SK-MEL-5 melanoma was -96.9% (active); with UACC-62 melanoma it was -79.7% (active); in the assay with LOX IMVI melanoma, -72.8% (active); with SK-MEL-28 melanoma, -29.1% (active).

For the compound `Cc1sc2nc(N3CCCCC3)[nH]c(=O)c2c1C`, the growth is 103% in the assay with HCT-15 colon; 88.6% in the assay with HT29 colon; 91% in the assay on SNB-75 CNS; 92.4% with SNB-19 CNS; 92.4% in the assay with U251 CNS; 76.4% in the assay with PC-3 prostate. The growth in the assay with SK-MEL-5 melanoma was 96.9%; with UACC-62 melanoma, 97.5%; with LOX IMVI melanoma it was 99%; with SK-MEL-28 melanoma, 103%.

Consider `C[C@H]1O[C@@H](O[C@H]2[C@@H](O)C[C@H](O[C@H]3[C@@H](O)C[C@H](O[C@H]4CC[C@]5(C)C6CC[C@]7(C)[C@@H](C8=CC(=O)OC8)CC[C@]7(O)C6CC[C@@H]5C4)O[C@@H]3C)O[C@@H]2C)C[C@H](O)[C@@H]1O` (stereo not given in full), for which the growth in the assay on HCT-15 colon is -85.6% (active); in the assay with HT29 colon it was -89.8% (active); in the assay on SNB-75 CNS it was -80.8% (active); with SNB-19 CNS it was -100% (active); in the assay on U251 CNS, -100% (active); with PC-3 prostate, -24.1% (active). The growth in the assay with SK-MEL-5 melanoma is -100% (active); in the assay with UACC-62 melanoma it was -82.4% (active); in the assay on LOX IMVI melanoma, -100% (active); with SK-MEL-28 melanoma, -51.5% (active).

For the compound `Cc1ccc2nc(-c3ccc(N(C)C)c(Br)c3)cn2c1`, the growth in the assay on HCT-15 colon is 33.9%; with HT29 colon, 72.8%; with SNB-75 CNS it was 103%; in the assay on SNB-19 CNS, 99.4%; in the assay on U251 CNS it was 49.1%; in the assay on PC-3 prostate, 53.7%. The growth in the assay with SK-MEL-5 melanoma was 77.9%; in the assay on UACC-62 melanoma, 66.6%; in the assay with LOX IMVI melanoma, 56.3%; in the assay with SK-MEL-28 melanoma it was 93.3%.
